Values joined by “and” are separate entries in the source; they are usually repeats but may differ in a detail not shown here. Equal entries are not always repeated. Active and inactive are the calls of the source. The call rests on the fitted dose curve; in most records, active means well fitted activation curve with a large enough effect; inconclusive means small, poorly fitted or top-dose-only effect; inactive means no such curve, though single readings can be large or run the other way.

Sequence of Cytochrome P450 3A4 (Homo sapiens) (P08684 whole entry, looked up): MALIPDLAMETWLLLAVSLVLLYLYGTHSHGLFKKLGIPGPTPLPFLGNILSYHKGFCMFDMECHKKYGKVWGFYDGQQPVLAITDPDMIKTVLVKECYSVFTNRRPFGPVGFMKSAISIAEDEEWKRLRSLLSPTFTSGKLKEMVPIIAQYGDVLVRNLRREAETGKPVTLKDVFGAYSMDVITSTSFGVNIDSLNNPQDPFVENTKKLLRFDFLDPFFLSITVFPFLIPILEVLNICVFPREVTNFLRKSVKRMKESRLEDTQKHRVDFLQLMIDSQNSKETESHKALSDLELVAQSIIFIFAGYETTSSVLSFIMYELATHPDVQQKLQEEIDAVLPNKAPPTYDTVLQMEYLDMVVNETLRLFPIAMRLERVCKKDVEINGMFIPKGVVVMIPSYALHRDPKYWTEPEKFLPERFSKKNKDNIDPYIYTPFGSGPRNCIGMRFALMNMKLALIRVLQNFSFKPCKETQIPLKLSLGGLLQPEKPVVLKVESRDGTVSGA

The target of this assay is Cytochrome P450 3A4 (Homo sapiens) (UniProt P08684). In words: qHTS Assay for Activators of Cytochrome P450 3A4 (AID 885). Further: nearly all actives have a fitted effect of over 65% in size. The settings on record: recombinant CYP3A4, Luciferin-PPXE luminescence, 60 min; series mostly up to 57.1 µM. The procedure, abridged:
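Human CYP3A4 dealkylates Luciferin-PPXE to luciferin, which luciferase detection converts to light. Substrate was at its KM (25uM), buffer 200mM KPO4, reaction 60 min at RT.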
`CCC1=C(OC(=O)N(CC)CC)N2C(=O)OC(=NCC(=O)OC)[C@]2(Cc2ccccc2)[C@H]2C1=CC[C@H]1C(=O)N(c3ccccc3)C(=O)[C@H]12`: the Potency result is “inactive”.
On to `FC(F)(F)c1ccc(C2[C@H]3CN(Cc4ccc(-c5ccccc5)cc4)[C@H](c4ccccc4)C34CC2(c2ccccc2)C4)cc1` (some centres undefined), for which the Potency entry is “inactive”.
Take `COC(=O)[C@@H]1CC[C@H](C)[C@@H](c2ccc(C)cc2)N1C(=O)c1ccc(/C=N\O[C@@H](C)CN2CCCc3nc(C)c(C)cc32)cc1`: the activity change, positive = activation is -48.9% [at 11.4 µM] (inactive).
With `CCC1=C2CC[C@H]3C(=O)NC(=O)[C@H]3[C@H]2[C@@]2(C)C(=NCC3CC3)OC(=O)N2C1=O`, the Potency entry was “inactive”.
Turning to `CO[C@H]1COC(=O)C/C=C\[C@@H](C)COC(=O)[C@@H](CCSC)NC(=O)C/C=C\[C@@H]1C`, the activity change, positive = activation was -36.9% [at 11.4 µM] (inactive) and -35.4% [at 11.4 µM] (inactive).
As to `CC(=O)OC[C@@H]1O[C@H](CCO/N=C(\C)CCN2CCc3nc(-c4ccccc4)c(-c4ccccc4)cc3C2)C=C[C@@H]1OC(C)=O`, the activity change, positive = activation was -47.2% [at 11.4 µM] (inactive).
Still for that read-out and setting: for `COc1ccc(O[C@H]2C=C[C@@H](c3ccccc3)O[C@@H]2CON=C(C)C)cc1` the value was -40.2% [at 11.4 µM] (inactive); for `CCCNC(=O)OC[C@@H]1O[C@H](CCO/N=C\c2ccc(C(=O)N3[C@H](c4ccc(C)cc4)[C@@H](C)CC[C@H]3C(=O)OC)cc2)C=C[C@@H]1Oc1ccc(OC)cc1`, -51.6% [at 11.4 µM] (inactive).
Consider `CC[C@@H](c1ccccc1)n1c(=O)n2n(c1=O)[C@H]1[C@H](O)[C@H]3O[C@@H]3/C(=N/OCc3ccccc3)[C@@H]1CC2`, for which the activity change, positive = activation is -33.4% [at 11.4 µM] (inactive).
Regarding `CO[C@@H]1COC(=O)C/C=C\[C@@H](C)[C@H](OC)COC(=O)[C@H](COCc2ccccc2)NC(=O)C/C=C\[C@H]1C`, the activity change, positive = activation is -41.7% [at 11.4 µM] (inactive).
Same read-out and setting: for `CC(C)[C@@H](OCc1ccccc1)[C@H](C)/C=N\O[C@@H](C)c1cn([C@H](CO)Cc2ccccc2)nn1` the value was -36% [at 11.4 µM] (inactive) and -44.1% [at 11.4 µM] (inactive); for `CO[C@H]1COC(=O)[C@@H](Cc2ccccc2)NC(=O)[C@@H](C)COC(=O)C/C=C\[C@@H]1C`, -36.9% [at 11.4 µM] (inactive).
`FC(F)(F)c1ccc(CN2C[C@@H]3C(c4ccccc4)C4(c5ccccc5)CC3(C4)[C@H]2c2ccccc2)cc1` (some centres undefined): the Potency entry was “inactive”.
On the same count and under the same terms, for `COC(=O)C1(C)C=CC2(CCCCC2)N1C(=O)c1ccccc1` (centres undefined) the value was “inactive”.
With `O=C1[C@H]2[C@H]3[C@H](O)[C@H](O)C/C(=N/OCc4ccccc4)[C@@H]3CC[C@@H]2C(=O)N1Cc1ccc2c(c1)OCO2`, the activity change, positive = activation is -100% [at 11.4 µM] (inactive).
Consider `CO[C@@H]1COC(=O)C/C=C\[C@@H](C)COC(=O)[C@H](COCc2ccccc2)NC(=O)C/C=C\[C@H]1C`, for which the activity change, positive = activation is -56.3% [at 11.4 µM] (inactive).
In the case of `COC(=O)[C@@H]1C[C@@H]2CC[C@@H](O)C[C@@H]2N1Cc1ccc(N2CCOCC2)cc1`, the Potency result is “inactive”.
Consider `O=C1[C@H]2[C@H]3[C@H](O)[C@H](O)C/C(=N/OC[C@@H](O)COCc4ccco4)[C@H]3CC[C@@H]2C(=O)N1c1cccc(Oc2ccccc2)c1`, for which the activity change, positive = activation was -40.2% [at 11.4 µM] (inactive).
As for `CO[C@H]1COC(=O)CCC[C@@H](C)[C@H](OC)COC(=O)[C@H]2CCCN2C(=O)C/C=C\[C@@H]1C`, the activity change, positive = activation is -30.7% [at 11.4 µM] (inactive).
With `CCCC[C@@H]1CN2[C@H](c3ccc(Br)cc3)[C@@H](C)CC[C@H]2C(=O)O1`, the activity change, positive = activation is -59.6% [at 11.4 µM] (inactive).
For the molecule `COC(=O)c1ccc(C23CC4(C2)[C@H](CN(Cc2ccc(C(F)(F)F)cc2)[C@@H]4c2ccccc2)C3c2ccccc2)cc1` (some centres undefined), the Potency result was “inactive”.
For the molecule `COC(=O)N1[C@H](C)C=C[C@]1(Cc1ccccc1)C(=O)NCc1ccc(N(C)C)cc1`, the Potency entry is “inactive”.
Take `C/C(CCN1CCc2nc(-c3ccccc3)c(-c3ccccc3)cc2C1)=N\OC[C@@H](O)[C@@H]1O[C@@H]2OC(C)(C)O[C@@H]2[C@H]1O`: the activity change, positive = activation is -41.3% [at 11.4 µM] (inactive).
For the molecule `COC(=O)[C@@H]1CC[C@H](C)[C@@H](c2ccc(C)cc2)N1C(=O)c1ccc(/C=N\O[C@@H](C)c2cn([C@H]3COC[C@H]3O)nn2)cc1`, the activity change, positive = activation was -43.4% [at 11.4 µM] (inactive).
Turning to `CC(=O)OC[C@@H]1O[C@H](C/C=N\O[C@@H](C)c2cn([C@H](CO)Cc3ccccc3)nn2)C=C[C@@H]1OC(C)=O`, the activity change, positive = activation was -51.6% [at 11.4 µM] (inactive) and -34% [at 11.4 µM] (inactive).
Regarding `COc1cccc([C@H](O)Cn2cc(-c3cccc(CON=C(C)C)c3)nn2)c1`, the activity change, positive = activation was -43.8% [at 11.4 µM] (inactive).
Take `CCN1C(=O)[C@H]2[C@H]3[C@H](O)[C@H](O)C/C(=N/OC[C@@H](C)[C@H](OCc4ccccc4)C(C)C)[C@@H]3CC[C@@H]2C1=O`: the activity change, positive = activation was -44.7% [at 11.4 µM] (inactive).
With `CO[C@H]1COC(=O)[C@@H](C)COC(=O)[C@@H](COCc2ccccc2)NC(=O)C/C=C\[C@H]1C`, the activity change, positive = activation was -40.1% [at 11.4 µM] (inactive).
Consider `Clc1ccc(C2[C@H]3CN(Cc4ccc(-c5ccccc5)cc4)[C@H](c4ccccc4)C34CC2(c2ccccc2)C4)cn1` (some centres undefined), for which the Potency entry was “inactive”.
Take `COC(=O)N1C2(C=CC1(C)C(=O)NCc1ccc(N(C)C)cc1)CCCCC2` (centres undefined): the Potency entry is “inactive”.
Consider `O=C1[C@H]2[C@H]3[C@H](O)[C@H](O)C/C(=N/OC[C@@H](O)COCc4ccco4)[C@H]3CC[C@@H]2C(=O)N1C1CCCCC1`, for which the activity change, positive = activation is -43.8% [at 11.4 µM] (inactive).
Regarding `COC(=O)c1ccc(C23CC4(C2)[C@H](CN(CC2CCCCC2)[C@@H]4c2ccccc2)C3c2ccc(C(F)(F)F)cc2)cc1` (some centres undefined), the Potency result was “inactive”.
As for `CCC1=C(OC(=O)N(CC)CC)N2C(=O)OC(=NCC3CC3)[C@]2(Cc2ccccc2)[C@H]2C1=CC[C@H]1C(=O)NC(=O)[C@H]12`, the Potency result was “inactive”.
With `COC(=O)c1cccc(C#CC(NP(=O)(c2ccccc2)c2ccccc2)c2ccccc2)c1` (centres undefined), the Potency result is “inactive”.
On to `CC(C)CO/N=C1/C[C@@H](O)[C@@H](O)[C@@H]2[C@@H]3C(=O)N(Cc4ccccc4)C(=O)[C@H]3CC[C@H]12`, for which the activity change, positive = activation was -30.2% [at 11.4 µM] (inactive).
Consider `COC(=O)[C@@H]1C[C@H]2CC[C@H](O)C[C@H]2N1Cc1ccc(N2CCOCC2)cc1`, for which the Potency result was “inactive”.
Turning to `CO[C@H]1COC(=O)[C@@H](C)COC(=O)[C@@H](Cc2ccccc2)NC(=O)C/C=C\[C@H]1C`, the activity change, positive = activation was -36.8% [at 11.4 µM] (inactive).
Regarding `CC(Cc1ccccc1)C(=O)NCCc1c[nH]c2ccccc12` (centres undefined), the Potency result is “inactive”.
Turning to `CC(C)=CCC/C(C)=C/CO/N=C1/C[C@@H](O)[C@@H](O)[C@@H]2[C@@H]3C(=O)N(C[C@@H]4CCCO4)C(=O)[C@H]3CC[C@H]12`, the activity change, positive = activation was -35.7% [at 11.4 µM] (inactive).
